What follows are sequences tested against CRIPAK (assay: pooled miR-30 sensor sort-seq; sequence = guide strand). Conditions: shRNA.
Further: reference of the scale not given here.

Q: Which sensor-assay potency score (higher = more potent) does the source give for TAGAATGTACGGTAACAGCGTC here?
A: -0.204

Q: TTAAAAAGCCACCATGAGTAGA was tested. Which sensor-assay potency score (higher = more potent) did it give?
A: -1.01

Q: How did the sensor-assay potency score (higher = more potent) turn out when ACCATGAGTAGAATGTACGGTA was run?
A: -1.4

Q: For AACAGCGTCTGACTCGGCCGGC, which sensor-assay potency score (higher = more potent) is on record?
A: -0.602

Q: With TAACAGCGTCTGACTCGGCCGG as the sequence, how does the sensor-assay potency score (higher = more potent) read?
A: -0.738

Q: For TCGACATGTGTGAGCAGGCGGG, which sensor-assay potency score (higher = more potent) is on record?
A: -1.62

Q: For ATGTACGGTAACAGCGTCTGAC, which sensor-assay potency score (higher = more potent) is on record?
A: -0.866

Q: How did the sensor-assay potency score (higher = more potent) turn out when TCCACATGGGCACATGAGCAGG was run?
A: -2.25

Q: Which sensor-assay potency score (higher = more potent) does the source give for ACCTACAGAACCACCATGCCAG here?
A: -1.69

Q: For TATAAAAGGGATCCTTGACATA, which sensor-assay potency score (higher = more potent) is on record?
A: -1.08

Q: Which sensor-assay potency score (higher = more potent) does the source give for TACAGAACCACCATGCCAGGGC here?
A: 0.653

Q: With TACGGTAACAGCGTCTGACTCG as the sequence, how does the sensor-assay potency score (higher = more potent) read?
A: -0.0922

These sequences were tested against CROT in the same assay as above. Conditions: shRNA.

Q: For TTTCATAGCAACAACCAGGGTG, which sensor-assay potency score (higher = more potent) is on record?
A: 0.143

Q: With TATATCTCGTACCTTCTCTGAA as the sequence, how does the sensor-assay potency score (higher = more potent) read?
A: -0.557

Q: How did the sensor-assay potency score (higher = more potent) turn out when TGATGGTATACGAACATCCAGA was run?
A: -1.05

Q: For TAGAGGAGTATTTCCAACTTTA, which sensor-assay potency score (higher = more potent) is on record?
A: -0.214

Q: For TTGTAACATCTTTTGCTGCCGC, which sensor-assay potency score (higher = more potent) is on record?
A: -0.495

Q: For TTTTCTTATATTCTTCTTGATT, which sensor-assay potency score (higher = more potent) is on record?
A: -1.35

Q: For TATACCAGTAAACTACTCTGAA, which sensor-assay potency score (higher = more potent) is on record?
A: 0.286

Q: How did the sensor-assay potency score (higher = more potent) turn out when TTCTAATTGAGTCCCTTCCTTT was run?
A: -0.88

Q: For TTCAAGTGAAGGAACAGGCAGT, which sensor-assay potency score (higher = more potent) is on record?
A: 0.589

Q: TTCATAGCAACAACCAGGGTGT was tested. Which sensor-assay potency score (higher = more potent) did it give?
A: 0.163

Q: For TTGTCTGAGAAGCTCTGGCGGG, which sensor-assay potency score (higher = more potent) is on record?
A: -0.935

Q: For TAGCATTCGGAATTGATTCATA, which sensor-assay potency score (higher = more potent) is on record?
A: -0.712

Source: the OligoGym collection
